Sampled rows, rich in hits. Any-hit rate of the full collection: about 12%.
HP1b binding inh = inhibitors of HP1-beta chromodomain binding to methylated histone tails; P83916; Potency, µM (series often up to 114 µM), without a hit: at the top dose activity change, negative = inhibition, hits mostly inhibitors; hit rate 0.56% among 390,000; AlphaScreen HP1-beta / biotin-H3K9me3 peptide binding; also: nearly all actives have a fitted effect of over 70% in size
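HP1-beta protein (50 nM final) preincubated 30 min at room temperature with biotinylated H3(1-18)K9me3 peptide (50 nM) in PBS pH 7.4, 0.01% Tween-20, then compound added for 30 min. AlphaScreen streptavidin donor/nickel chelate acceptor beads (10 ug/mL final), 30 min dark, luminescence read.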
JMJD2A Tudor = blocks the human JMJD2A Tudor domain; O75164; AlphaScreen JMJD2A-Tudor / H3K4me3 peptide binding; Potency, µM (top dose mostly 114 µM), without a hit: at the top dose activity change, negative = inhibition, hits mostly inhibitors; hit rate 4.4% among 390,000; AID 504339; also: % is scaled to controls: 0 for no effect and ±100 for the full control effect; nearly all actives have a fitted effect of over 50% in size
G9a inh = inhibitors of human histone lysine methyltransferase G9a. Q96KQ7. AID 504332. Potency, µM (doses to about 102 µM), inactives show at the top dose activity, negative = inhibition, most hits filed as inhibitors. G9a H3K9 monomethylation, AlphaScreen, 2 h. hit rate 8.8% among 350,000; also: % is scaled to controls: 0 for no effect and ±100 for the full control effect; nearly all actives have a fitted effect of over 75% in size
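Using a bead-based AlphaScreen, monomethylated H3K9 product from 2 h room-temperature reactions (G9a 20 nM, peptide 500 nM, SAM 20 uM) was detected with 0.5 ug/mL rabbit anti-H3K9me1 antibody.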
PLK1 PBD block = PLK1 (human) polo-box domain binding inhibition. hit rate 2.8% among 360,000. AID 720504. P53350. Plk1 PBD binding of FITC phosphopeptide, fluorescence polarization. Potency, µM, for inactives: max response, negative = inhibition, actives largely listed as inhibitors; also: series mostly up to about 57 µM; % is scaled to controls: 0 for no effect and ±100 for the full control effect; nearly all actives have a fitted effect of over 65% in size
Sfp inh = Sfp phosphopantetheinyl transferase inhibition. Biochemical Sfp PPTase activity, qHTS. Potency, µM, inactives show largest response in the series, negative = inhibition, most hits filed as inhibitors. hit rate 3.5% among 310,000;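 also: the enzyme is Sfp with the accession as filed and its product quenches rhodamine fluorescence; 0% = enzyme reaction without inhibitor and -100% = no enzyme wells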
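Fluorescence-quenching assay with 15 nM Sfp, 5 uM rhodamine-CoA and 12.5 uM BHQ-2-labelled ybbR peptide in pH 7.6 Hepes/MgCl2 buffer. Enzyme was pre-incubated with compound for 15 min at room temperature. Rate was taken from the 30-min fluorescence change (525/598 nm).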
BAZ2B block = inhibitors of human BAZ2B bromodomain; Q9UIF8; AlphaScreen BAZ2B-H3K14Ac peptide displacement; Potency, µM (highest dose often 114 µM), without a hit: top-dose activity change, negative = inhibition, most hits filed as inhibitors; hit rate 4.4% among 360,000; AID 504333; also: % is scaled to controls: 0 for no effect and ±100 for the full control effect; nearly all actives have a fitted effect of over 60% in size
Target sequence (Q9UIF8 whole entry, looked up): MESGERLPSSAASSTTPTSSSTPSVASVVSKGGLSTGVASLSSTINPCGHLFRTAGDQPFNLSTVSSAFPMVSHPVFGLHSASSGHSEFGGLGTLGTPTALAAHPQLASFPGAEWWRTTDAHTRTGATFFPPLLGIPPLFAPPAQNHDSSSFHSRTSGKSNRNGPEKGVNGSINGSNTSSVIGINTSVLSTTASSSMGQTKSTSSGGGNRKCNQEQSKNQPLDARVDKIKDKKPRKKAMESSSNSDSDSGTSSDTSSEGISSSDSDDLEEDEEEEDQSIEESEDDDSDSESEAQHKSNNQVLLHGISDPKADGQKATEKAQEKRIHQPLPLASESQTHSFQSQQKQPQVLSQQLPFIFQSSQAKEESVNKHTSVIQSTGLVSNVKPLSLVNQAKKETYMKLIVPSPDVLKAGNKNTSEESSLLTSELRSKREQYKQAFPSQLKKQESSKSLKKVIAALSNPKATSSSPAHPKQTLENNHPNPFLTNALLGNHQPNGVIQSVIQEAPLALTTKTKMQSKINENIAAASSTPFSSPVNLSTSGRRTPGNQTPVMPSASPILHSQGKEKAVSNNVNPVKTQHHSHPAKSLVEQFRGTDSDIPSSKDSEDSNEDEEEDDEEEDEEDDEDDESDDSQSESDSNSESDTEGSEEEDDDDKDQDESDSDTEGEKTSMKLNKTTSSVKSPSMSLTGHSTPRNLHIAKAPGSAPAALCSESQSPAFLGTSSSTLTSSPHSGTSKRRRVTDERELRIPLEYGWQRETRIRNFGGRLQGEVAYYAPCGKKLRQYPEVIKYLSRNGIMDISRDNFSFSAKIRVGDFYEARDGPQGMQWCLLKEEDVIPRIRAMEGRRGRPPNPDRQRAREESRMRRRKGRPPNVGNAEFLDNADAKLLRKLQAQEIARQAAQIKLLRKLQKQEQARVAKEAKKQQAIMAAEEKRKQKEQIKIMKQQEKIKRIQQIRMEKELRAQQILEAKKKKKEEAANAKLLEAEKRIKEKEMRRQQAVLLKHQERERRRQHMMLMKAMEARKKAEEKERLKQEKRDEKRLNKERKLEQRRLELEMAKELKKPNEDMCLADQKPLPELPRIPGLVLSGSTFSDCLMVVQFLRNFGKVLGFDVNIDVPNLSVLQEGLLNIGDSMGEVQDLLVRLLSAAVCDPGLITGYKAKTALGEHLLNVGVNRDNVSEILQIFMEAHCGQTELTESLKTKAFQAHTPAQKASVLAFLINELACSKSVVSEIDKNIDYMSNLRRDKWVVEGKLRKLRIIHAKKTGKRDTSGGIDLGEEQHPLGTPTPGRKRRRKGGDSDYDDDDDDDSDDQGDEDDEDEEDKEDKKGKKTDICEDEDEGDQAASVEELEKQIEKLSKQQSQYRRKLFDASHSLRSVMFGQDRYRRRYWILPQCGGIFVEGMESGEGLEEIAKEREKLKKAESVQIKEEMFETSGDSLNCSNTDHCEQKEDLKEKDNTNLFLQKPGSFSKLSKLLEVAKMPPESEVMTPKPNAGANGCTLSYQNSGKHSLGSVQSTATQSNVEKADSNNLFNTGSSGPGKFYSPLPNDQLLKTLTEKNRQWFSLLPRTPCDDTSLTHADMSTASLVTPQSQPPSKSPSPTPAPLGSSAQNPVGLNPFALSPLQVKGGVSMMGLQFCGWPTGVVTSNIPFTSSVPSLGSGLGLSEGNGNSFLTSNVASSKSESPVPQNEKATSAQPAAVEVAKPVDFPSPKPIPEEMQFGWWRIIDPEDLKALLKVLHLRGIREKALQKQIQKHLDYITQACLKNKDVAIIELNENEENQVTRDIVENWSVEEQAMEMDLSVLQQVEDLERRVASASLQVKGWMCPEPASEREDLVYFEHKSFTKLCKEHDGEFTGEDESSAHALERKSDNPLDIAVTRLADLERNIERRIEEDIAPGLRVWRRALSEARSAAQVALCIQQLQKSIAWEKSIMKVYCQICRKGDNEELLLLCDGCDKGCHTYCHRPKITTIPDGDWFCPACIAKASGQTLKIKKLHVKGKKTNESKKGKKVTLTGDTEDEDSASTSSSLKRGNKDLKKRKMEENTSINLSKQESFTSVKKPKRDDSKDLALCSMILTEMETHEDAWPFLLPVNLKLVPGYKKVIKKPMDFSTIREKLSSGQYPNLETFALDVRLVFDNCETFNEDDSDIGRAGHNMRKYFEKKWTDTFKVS
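In this displacement format the biotinylated H3(5-23) peptide acetylated at Lys14 serves as ligand at 50 nM, with BAZ2B at 50 nM in PBS pH 7.4 containing 0.01% Tween-20. Donor and acceptor beads are 10 ug/mL final.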
The depositor's hits bear a star; [ ] = another dose, or the depositor's remark. Calls follow the shape of the dose curve; as a rule, active = well fitted curve in the direction sought with a large enough effect; inconclusive = small, poorly fitted or top-dose-only effect, or another doubt; inactive = no such curve, though single readings can be large; an effect the other way counts as inactive or inconclusive. Potency is read from the fitted curve at half-maximal effect.

Results for COc1ccc(CN2CCCC(C(=O)c3ccc(Cl)cc3)C2)c(OC)c1 (stereo not given) ?
HP1b binding inh: -13%; JMJD2A Tudor: inconclusive; G9a inh: 22%[0.501 µM]; PLK1 PBD block: 24µM*; Sfp inh: 10%; BAZ2B block: -5%

What do the screens show for `O=[N+]([O-])c1ccc(S(=O)(=O)N2CCn3cccc3C2c2ccccc2F)cc1` (stereo not given)?
HP1b binding inh: 13%; JMJD2A Tudor: inconclusive; G9a inh: inconclusive; BAZ2B block: 32µM*

How did COc1ccc(CNC(=O)CSCc2cnn(-c3ccccc3)c2-n2cccc2)cc1OC do in these assays?
HP1b binding inh: -13%; JMJD2A Tudor: -30%; G9a inh: -40%[59 µM]; BAZ2B block: 28µM*

How did CN1/C(=C\C=C2C(=O)NC(=S)NC2=O)C(C)(C)c2ccccc21 do in these assays?
HP1b binding inh: -7%; JMJD2A Tudor: -26%; G9a inh: inconclusive; PLK1 PBD block: -29%; Sfp inh: -11%; BAZ2B block: inconclusive

How did CCOc1ccc(N2C(=O)NC(=O)/C(=C\c3ccccc3[N+](=O)[O-])C2=O)cc1 do in these assays?
HP1b binding inh: 29%; JMJD2A Tudor: -13%; G9a inh: 32µM*; PLK1 PBD block: 9.5µM*; Sfp inh: 45µM*; BAZ2B block: -18%

What do the screens show for `Cc1ccc2c(c1)NP(=S)(Oc1ccccc1)N2` (stereo not given)?
HP1b binding inh: -17%; JMJD2A Tudor: -25%; PLK1 PBD block: inconclusive

How did CCOC(=O)c1cnc2c(ccc3ccccc32)c1Nc1ccc(N(C)C)cc1 do in these assays?
HP1b binding inh: 10µM*; JMJD2A Tudor: 11µM*; G9a inh: 2.5µM*; BAZ2B block: 6.3µM*

What do the screens show for `CCN(CC)C(=O)c1ccc(NC(=O)CSc2nnnn2-c2cc(OC)ccc2OC)cc1`?
HP1b binding inh: 6%; JMJD2A Tudor: -12%; G9a inh: 11%[12.7 µM]; PLK1 PBD block: -8%; Sfp inh: -5%; BAZ2B block: 3%

What do the screens show for `Clc1ccccc1N1CCN(Cc2ccc3c(c2)OCO3)CC1`?
HP1b binding inh: inconclusive; JMJD2A Tudor: 28µM*; G9a inh: -31%[12.7 µM]; PLK1 PBD block: 1%; Sfp inh: -26%; BAZ2B block: 79µM*

How did C[C@H](CO)N1C[C@H](C)[C@@H](CN(C)S(=O)(=O)c2cccs2)Oc2ccc(NC(=O)Nc3ccc4c(c3)OCO4)cc2C1=O do in these assays?
HP1b binding inh: -4%; JMJD2A Tudor: inconclusive; PLK1 PBD block: -5%

Results for CN1CCCC2(CCN(C(=O)c3ccco3)CC2)C1 ?
G9a inh: -3%[12.7 µM]; Sfp inh: 11%

How did CCCCn1c(O)c(C=NCCN2CCCCC2)c(=O)[nH]c1=O do in these assays?
HP1b binding inh: 14%; JMJD2A Tudor: -5%; G9a inh: 79µM*; PLK1 PBD block: -4%; Sfp inh: 13%; BAZ2B block: -2%

How did COc1ccc(N2C(=O)CC(N3CC=C(c4ccccc4)CC3)C2=O)cc1 (stereo not given) do in these assays?
HP1b binding inh: 0%; JMJD2A Tudor: -23%; G9a inh: 10µM*; PLK1 PBD block: -13%; Sfp inh: 4%; BAZ2B block: -11%

Results for O=c1[nH]c(=S)[nH]c(O)c1N=Nc1ccc2c(c1)OCO2 ?
HP1b binding inh: 24%; JMJD2A Tudor: -9%; G9a inh: inconclusive; PLK1 PBD block: 16%; Sfp inh: 0%; BAZ2B block: -29%

What do the screens show for `Cc1cc(C)cc(N2C(=O)NC(=O)/C(=C\c3cc(C)n(C)c3C)C2=O)c1`?
HP1b binding inh: 6%; JMJD2A Tudor: -19%; G9a inh: inconclusive; PLK1 PBD block: -16%; Sfp inh: -8%; BAZ2B block: -6%

What do the screens show for `O=C1C=C(N2CC2)c2ccccc2C1=O`?
PLK1 PBD block: 15µM*

How did Cc1ccccc1-n1c(O)c(/C=C2/C(c3ccccc3)=Nc3ccccc32)c(=O)[nH]c1=O do in these assays?
HP1b binding inh: inconclusive; JMJD2A Tudor: inconclusive; G9a inh: inconclusive; PLK1 PBD block: 6.7µM*; Sfp inh: -17%; BAZ2B block: inconclusive

How did COc1ccc(-n2c(/C=C3\C(=O)Nc4ccccc43)nc3ccccc3c2=O)cc1 do in these assays?
HP1b binding inh: -1%; JMJD2A Tudor: 1%; G9a inh: -3%; PLK1 PBD block: 3%; Sfp inh: 10%; BAZ2B block: 2%

How did CSc1ncc(/C=C2/C(=O)NC(=O)N(c3ccc(Cl)cc3)C2=O)cn1 do in these assays?
HP1b binding inh: -13%; JMJD2A Tudor: inconclusive; G9a inh: 8.9µM*; PLK1 PBD block: 12µM*; Sfp inh: 56µM*; BAZ2B block: -16%

How did CC12CCC(=O)C=C1CCC1C2CCC2(C)C(O)CCC12 (stereo not given) do in these assays?
HP1b binding inh: 39%; JMJD2A Tudor: -19%; G9a inh: 7%; PLK1 PBD block: -13%; Sfp inh: 21%; BAZ2B block: 17%

What do the screens show for `COC(=O)[C@@]1(O)C[C@@H]2O[C@@]1(C)n1c3ccccc3c3c4c(c5c6ccccc6n2c5c31)C(=O)NC4`?
Sfp inh: -3%

How did Fc1ccc(C(OCCN2CCCC2)c2ccc(F)cc2)cc1 do in these assays?
HP1b binding inh: 21%; JMJD2A Tudor: -24%; G9a inh: 2%[59 µM]; PLK1 PBD block: -13%; Sfp inh: 3%; BAZ2B block: 5%

How did O=C(O)c1cccc2c1NC(c1cccc([N+](=O)[O-])c1)C1CC(Sc3ccccc3[N+](=O)[O-])C(Cl)C21 (stereo not given) do in these assays?
HP1b binding inh: inconclusive; JMJD2A Tudor: 22µM*; G9a inh: 16µM*; PLK1 PBD block: 13µM*; Sfp inh: 40µM*; BAZ2B block: 22µM*

How did Cc1cccc(-n2c(/C=C/c3ccc([N+](=O)[O-])o3)nc3ccccc3c2=O)c1 do in these assays?
HP1b binding inh: 2%; JMJD2A Tudor: -27%; G9a inh: inconclusive; PLK1 PBD block: 18%; Sfp inh: -22%; BAZ2B block: inconclusive

How did CCN1C[C@@]2(COC)CC[C@H](O)[C@@]34[C@@H]2C[C@@H]([C@@H]13)[C@]1(O)C[C@@H](OC)C2C[C@H]4[C@H]1[C@H]2OC(C)=O do in these assays?
G9a inh: 26%[21.5 µM]; Sfp inh: 13%

How did C=CCN1CC[C@]23c4c5ccc(O)c4O[C@H]2/C(=N/NC(=O)c2ccccc2)CC[C@@]3(O)[C@H]1C5 do in these assays?
HP1b binding inh: 31%; JMJD2A Tudor: -16%; G9a inh: 35µM*; PLK1 PBD block: -5%; Sfp inh: 1%

Results for C=C(C)[C@H]1C2C(=O)O[C@H]1[C@H]1OC(=O)[C@@]34O[C@@H]3C[C@]2(O)[C@@]14C ?
G9a inh: -3%[59 µM]; Sfp inh: 16%

Results for COc1ccccc1N1CCN(Cc2ccc(F)cc2)CC1 ?
HP1b binding inh: 27%; JMJD2A Tudor: -20%; G9a inh: -34%; PLK1 PBD block: 0%; Sfp inh: 6%; BAZ2B block: -11%

How did COc1ccc2c(c1)/C(=C/c1cnc[nH]1)C(=O)N2 do in these assays?
HP1b binding inh: 9%; JMJD2A Tudor: -30%; G9a inh: 30%[59 µM]; PLK1 PBD block: -3%; Sfp inh: 2%; BAZ2B block: 50µM*

What do the screens show for `COC(=O)c1ccccc1N=Cc1c(O)[nH]c(=S)[nH]c1=O`?
HP1b binding inh: 2%; JMJD2A Tudor: -5%[11.4 µM]; G9a inh: inconclusive; PLK1 PBD block: inconclusive; Sfp inh: -24%; BAZ2B block: -14%

From PubChem BioAssay
